Results reported in PubChem BioAssay (EPA / NIEHS).
Inconclusive results are not listed. Calls of active or inactive are those of the source. Rule for the calls, unless noted: active = hit-call score of the fitted dose curve at least 0.9, where 1 is the maximum; inactive = score below 0.9.

Tests used:
[1] = CCTE_Shafer_MEA_acute_spike_number: CCTE's Neural Acute Assay for Total Number of Spikes, Shafer Lab (AID 2284008);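 for AC50: curve fitted for decrease in spike count so AC50 reflects inhibitors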
In short: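 Cortical neurons from rat, matured to DIV 13 or 15 on microelectrode arrays, are recorded at 37 C before and during 40-min exposure to 0.03-40 uM compound. Wells need >/= 10 active electrodes.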

[2] = CCTE_Shafer_MEA_acute_firing_rate_mean: CCTE's Neural Acute Assay for Mean Firing Rate, Shafer Lab (AID 2284009);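 note: analyzed for loss of signal so actives lower firing rate relative to DMSO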
In short: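 Rat primary cortical neurons on 48-well MEA plates, dosed at 0.03-40 uM on DIV 13 or 15; 40 min spontaneous activity recorded at 37 C before and after compound. Spike rate per electrode averaged per well, expressed as percent change from baseline.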

[3] = CCTE_Harrill_HTTr_Viability_MCF7: CCTE's 6-hour Cell Viability Assessment for the High-Throughput Transcriptomics (HTTr) Platform, in MCF-7 cells cultured in DMEM + 10% fetal bovine serum, Harrill Lab (AID 2284010)
In short: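 Membrane integrity was scored by high-content imaging of propidium iodide dye exclusion after a 6 h exposure across an eight-point dilution series. Data were fitted bidirectionally relative to DMSO as negative control and baseline.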

[4] = CCTE_Harrill_HTTr_Apoptosis_MCF7: CCTE's 6-hour Apoptosis Assessment for the High-Throughput Transcriptomics (HTTr) Platform, in MCF-7 cells cultured in DMEM + 10% fetal bovine serum, Harrill Lab (AID 2284011)
In short: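 Cells are dosed with test chemicals at eight concentrations and imaged 6 hours later for caspase-3/7 activity using a green fluorogenic detection reagent. Activity is fitted in both directions against DMSO controls.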

[5] = CCTE_Harrill_HTTr_CellCount_MCF7: CCTE's Cell Proliferation Assessment for the High-Throughput Transcriptomics (HTTr) Platform, Harrill Lab (AID 2284012; active = hit-call score of the fitted dose curve at least 0.9, where 1 is the maximum;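 note: cells exposed to compound for six hours; intended direction is loss of nuclei count meaning fewer cells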)
In short: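 MCF-7 cells were exposed for 6 h to an eight-point dilution series; Hoechst-labeled nuclei were counted by high content imaging. Curves were fitted bidirectionally against DMSO as negative control and baseline, with signal loss indicating reduced cell count.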

[6] = CCTE_Shafer_MEA_acute_burst_number: CCTE's Neural Acute Assay for Single-Electrode Bursts, Shafer Lab (AID 2284013)
In short: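 Primary rat cortical neurons on 16-electrode MEA wells, treated on DIV 13 or 15 with compound at 0.03-40 uM. Single-electrode burst count from 40-min recordings at 37 C before and after exposure; percent change from baseline per well, DMSO negative control.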

[7] = CCTE_Shafer_MEA_acute_burst_duration_mean: CCTE's Neural Acute Assay for Mean Burst Duration, Shafer Lab (AID 2284014);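 note: hits are decreases in mean burst duration relative to DMSO controls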
In short: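 Rat primary cortical neurons on 48-well MEA, treated at DIV 13 or 15 with 0.03-40 uM in at least 3 wells. Value is percent change in mean burst duration, comparing 40 min recordings at 37 C before and during exposure.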

[8] = CCTE_Shafer_MEA_acute_per_burst_spike_number_mean: CCTE's Neural Acute Assay for Average Number of Spikes Per Burst, Shafer Lab (AID 2284015);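 note: hits are decreases in mean spikes per burst versus baseline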
In short: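 We recorded spontaneous network firing of rat cortical neurons for 40 min before and 40 min during exposure to compound at 0.03-40 uM, at 37 C. Spikes were detected adaptively at 8x rms noise, and the change in average spikes per burst was fitted against DMSO.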

[9] = CCTE_Shafer_MEA_acute_interburst_interval_mean: CCTE's Neural Acute Assay for Mean Interburst Interval, Shafer Lab (AID 2284016);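 note: percent change of mean interburst interval versus each well's own pre-dose baseline; curves fitted for decrease in interburst interval relative to DMSO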
In short: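 MEA recording of spontaneous network bursting in primary rat cortical cultures; mean interburst interval was compared before and after a 40-min compound exposure (0.03-40 uM) and expressed as percent change, relative to DMSO.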

[10] = CCTE_Simmons_MITO_viability: CellTiter-Glo Viability Assessment for CCTE's HepG2 Seahorse XF Respirometric Screening Assay [post-hoc], Simmons Lab (AID 2284007; active = hit-call score of the fitted dose curve at least 0.9, where 1 is the maximum;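 for AC50: cells exposed to chemical for 90 min before the ATP read; actives lower ATP signal relative to DMSO baseline meaning reduced viability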)
In short: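 HepG2 cells from the Seahorse XF respirometry run were exposed 90 min to a 7-point series, 125 nM–100 uM final, DMSO vehicle; ATP content then read by luciferase luminescence. Three biological replicates, technical singles; loss of signal fitted versus DMSO.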

Measured: AC50

Cc1c(F)c(F)c(COC(=O)C2C(/C=C(\Cl)C(F)(F)F)C2(C)C)c(F)c1F (stereo unspecified)
active: [1] 0.567 µM | [2] 0.581 µM | [6] 0.226 µM | [8] 1.76 µM
inactive: [3] | [4] | [5] | [7] | [9]

COP(=S)(OC)Oc1nc(Cl)c(Cl)cc1Cl
inactive: [1] | [2] | [3] | [4] | [5] | [6] | [7] | [9]
active: [10] 19.8 µM

O=C(Nc1ccccc1)Nc1ccnc(Cl)c1
inactive: [10] | [3] | [4] | [5]

CCNc1nc(Cl)nc(NC(C)C)n1
inactive: [1] | [2] | [3] | [4] | [5] | [6] | [7] | [8] | [9]

CCCN(CCC)c1c([N+](=O)[O-])cc(S(N)(=O)=O)cc1[N+](=O)[O-]
active: [1] 4.91 µM | [2] 4.91 µM | [6] 4.69 µM | [9] 5 µM
inactive: [10] | [3] | [4] | [5] | [7] | [8]

CO/C=C(/C(=O)OC)c1ccccc1Oc1cc(Oc2ccccc2C#N)ncn1
inactive: [10] | [1] | [2] | [3] | [4] | [5] | [6] | [7] | [8]
active: [9] 11.1 µM

CCNc1nc(Cl)nc(NCC)n1
inactive: [3] | [4] | [5]

O=C(O)c1nc(Cl)ccc1Cl
inactive: [1] | [2] | [3] | [4] | [6] | [7] | [8] | [9]

CCON=C(CC)C1=C(O)CC(c2c(C)cc(C)cc2C)CC1=O (stereo unspecified)
inactive: [3] | [4]

Oc1ccccc1-c1ccccc1
inactive: [3] | [4] | [5]

CCCCC(CC)COC(=O)c1ccccc1C(=O)OCC(CC)CCCC (stereo unspecified)
inactive: [3] | [4] | [5]

CCCCOC(=O)c1ccccc1C(=O)OCCCC
inactive: [3] | [4]

CCOC(=O)CC(SP(=S)(OC)OC)C(=O)OCC (stereo unspecified)
inactive: [3] | [4] | [5]

CCCCNC(=O)n1c(NC(=O)OC)nc2ccccc21
inactive: [3] | [4] | [5]

Cc1cc(Cl)ccc1OCC(=O)O
inactive: [3] | [4]

CC1=C(C(=O)Nc2ccccc2)SCCO1
inactive: [3] | [4] | [5]

CNC(=S)S
inactive: [3] | [4] | [5]

CS/C(C)=N/OC(=O)N(C)SN(C)C(=O)O/N=C(\C)SC
active: [9] 29.7 µM
inactive: [1] | [2] | [3] | [4] | [5] | [6] | [7] | [8]

COC(=O)C=C(C)OP(=O)(OC)OC
inactive: [3] | [4] | [5]

COP(N)(=O)SC (stereo unspecified)
inactive: [1] | [2] | [3] | [4] | [6] | [7] | [8] | [9]

Fc1ccc(Oc2ccnc3cc(Cl)cc(Cl)c23)cc1
inactive: [1] | [2] | [3] | [4] | [6] | [7] | [8] | [9]

C=CC1(C)OC(=O)N(c2cc(Cl)cc(Cl)c2)C1=O (stereo unspecified)
inactive: [3] | [4] | [5]

O=C(O)COc1nc(Cl)c(Cl)cc1Cl
inactive: [3] | [4] | [5]

CCOC(=O)C(Cl)Cc1cc(-n2nc(C)n(C(F)F)c2=O)c(F)cc1Cl (stereo unspecified)
inactive: [3] | [4] | [5]

COc1cnc(OC)n2nc(NS(=O)(=O)c3c(OCC(F)F)cccc3C(F)(F)F)nc12
inactive: [3] | [4] | [5]

CN(C)C(=S)SSC(=S)N(C)C
inactive: [3] | [4] | [5]

CC(C)C1(C)N=C(c2nc3ccccc3cc2C(=O)O)NC1=O (stereo unspecified)
inactive: [3] | [4]

CC(Oc1ccc(Cl)cc1Cl)C(=O)O (stereo unspecified)
inactive: [1] | [2] | [3] | [4] | [6] | [7] | [8] | [9]

CCOc1cc(Oc2ccc(C(F)(F)F)cc2Cl)ccc1[N+](=O)[O-]
inactive: [3] | [4] | [5]

COC(=O)c1ccccc1C(=O)OC
inactive: [3] | [4]

C#CCOS(=O)OC1CCCCC1Oc1ccc(C(C)(C)C)cc1 (stereo unspecified)
active: [1] 9.46 µM | [2] 9.48 µM | [8] 33.6 µM
inactive: [3] | [4] | [5] | [6] | [7] | [9]

CNC(=O)ON=CC(C)(C)SC
inactive: [1] | [2] | [3] | [4] | [6] | [7] | [8] | [9]
